Assay outcomes as filed in PubChem.
BioA inh – BioA (M. tuberculosis) enzyme inhibition. purified M. tuberculosis BioA enzyme, plate reader. inhibition, % at 9.99 µM. 360,000 compounds, 0.096% hits. AID 602481; in the data active = inhibition above about 40%
BH1578 lux ind – induces V. cholerae light production without autoinducers | V. cholerae BH1578 lux reporter, luminescence, 6 h | activation, % at 18.7 µM | 350,000 compounds, 0.16% hits | AID 588436; in the data active = activation mostly above about 9.7%, no sharp cut-off
Y pestis TopoI – Y. pestis Topo-I inhibition via cleavage products; Y. pestis Topo-I cleavage product accumulation, plate reader; activity, % at 10 µM; 360,000 compounds, 0.064% hits; AID 504884; in the data active = activity above about 50%, passing the limit was not always enough
TcdB GH inh – blocks C. difficile toxin B glycohydrolase activity | P18177 | TcdB glycohydrolase enzymatic assay, plate reader | inhibition, % at 9.99 µM | 350,000 compounds, 0.24% hits | AID 652162; in the data active = inhibition above about 10%
VHR inh abs – inhibitors of human VHR1 phosphatase (DUSP3); P51452; recombinant VHR phosphatase, pNPP absorbance; inhibition, % at 13.3 µM; 290,000 compounds, 0.52% hits; in the data active = inhibition above about 50%
Target sequence (P51452 whole entry, looked up): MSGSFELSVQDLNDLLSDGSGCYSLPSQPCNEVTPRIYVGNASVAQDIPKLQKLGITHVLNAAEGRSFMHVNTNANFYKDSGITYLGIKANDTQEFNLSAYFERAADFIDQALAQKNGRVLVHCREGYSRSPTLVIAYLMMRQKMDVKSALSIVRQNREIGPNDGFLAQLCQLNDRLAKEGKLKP
Hits are given with their value; n = inactive; x = not tested or not shown. This is a sample that favours compounds with a hit; in the whole collection about 0.73% have one here.

SMILES	BioA inh	BH1578 lux ind	Y pestis TopoI	TcdB GH inh	VHR inh abs
CC(C)C[C@H]1COCn2nncc2CC[C@H](Cc2ccccc2)C(=O)N1	x	x	x	n	x
C[C@H](CO)N1C[C@H](C)[C@@H](CN(C)Cc2cccnc2)Oc2ncc(C#Cc3cccnc3)cc2C1=O	n	x	x	n	x
CC(C)c1cc(CN2CCN(Cc3ccc(F)c(F)c3)C(CCO)C2)[nH]n1 (stereo not drawn)	n	n	n	10	n
Cc1cccc(NC(=O)CCNC(=O)c2ccco2)c1	x	n	n	n	50.8
c1ccc(Cc2nnc3n2N=C(c2ccccc2)CS3)cc1	x	n	n	16	n
CC(Oc1cccc(Cl)c1)C(=O)Nc1cc(S(=O)(=O)N2CCOCC2)ccc1N1CCCCC1 (stereo not drawn)	x	n	71	n	x
CC(C)OC(=O)C(C)(C)Oc1ccc(C(=O)c2ccc(Cl)cc2)cc1	n	n	53	n	n
Cc1cc(C)c(-c2noc(C(=O)OC(C)(C)C)c2C(=O)OC(C)(C)C)c(C)c1	n	51	n	x	n
COc1cc(OC)c(C2Nc3cccc4cccc(c34)N2)c(OC)c1	n	n	n	n	53
CCOC(=O)c1ccc(NCCOC)c([N+](=O)[O-])c1	n	n	n	n	n
O=C(CN1C(=O)COc2ccccc21)NCCCN1CCCC1	n	n	n	n	n
CCCc1nn(C)c2c(=O)[nH]c(-c3cc(S(=O)(=O)N(CCO)CCO)ccc3OCC)nc12	x	n	n	n	n
O=C(O)c1ccc2ccc3ccccc3c2c1	n	n	n	n	x
CCC(=O)N1CC2(CCN(C(=O)c3cccnc3)CC2)c2c([nH]c3cc(OC)ccc23)[C@H]1CO	x	x	x	n	x
CN(C)CC(=O)N[C@@H]1CC[C@@H](CCNC(=O)Nc2ccc(C(F)(F)F)cc2)O[C@H]1CO	n	x	x	n	x
Cc1ccc(C(=O)COC(=O)c2cc(=O)[nH]c3ccccc23)cc1	x	n	n	11	n
O=C(Nc1c[nH]c(=O)[nH]c1=O)c1cccc([N+](=O)[O-])c1	n	n	n	n	55.7
Cc1oc(-c2ccccc2F)nc1CS(=O)(=O)CC(=O)NCCCN1CCc2ccccc2C1	n	n	n	n	n
Cc1ccccc1CC1(CO)CCCN(C(=O)c2ccccc2Cl)C1 (stereo not drawn)	x	n	n	n	n
Cc1nc(N2CCN(C)CC2)c2c(C)c(C(=O)Nc3ccc(F)cc3)sc2n1	n	n	n	x	55
c1ccc(-c2csc(-c3ccncc3)n2)cc1	n	n	n	n	52
CCC(=O)c1ccc(N2CCCC2)c(F)c1	n	n	n	x	n
Cc1ccc(C2=NS(=O)(=O)N(C)C(C(=O)NCc3cccs3)=C2)cc1	n	n	n	19.0	n
COC(=O)c1sccc1NC(=O)COc1ccc(F)cc1Cl	n	n	n	n	57
Cc1ccc(NS(=O)(=O)c2cccc(C(=O)N3CCCC(C)C3)c2)cc1 (stereo not drawn)	n	n	n	n	x
SMILES	BioA inh	BH1578 lux ind	Y pestis TopoI	TcdB GH inh	VHR inh abs
CNC(=O)N(O)C1N(/N=C/c2cccs2)C(=S)SC1(C)C (stereo not drawn)	x	n	n	10	n
C[C@H]1CCCCO[C@H](CN(C)C(=O)Nc2ccc(C(F)(F)F)cc2)[C@@H](C)CN([C@@H](C)CO)C(=O)c2cc(NC(=O)Nc3cccc4ccccc34)ccc2O1	n	x	x	n	x
CCOC(=O)c1c(NC(=O)CCc2ccc(CC)o2)sc(C)c1C	n	n	57	n	n
CCCCn1ccnc1C	n	n	n	n	58
CC(C)(C)c1ccc(-c2noc(CCC(=O)N3CCOCC3)n2)cc1	x	n	n	n	n
COc1cccc(-c2cc(NC=O)c3ncc(-c4cccc(C(=O)N(C)C)c4)n3c2)c1	n	n	n	n	x
CC(=O)N(C)C[C@H]1Oc2ncc(-c3cccc(C#N)c3)cc2C(=O)N([C@@H](C)CO)C[C@H]1C	n	x	x	n	x
CCN1CCN(c2ccc(S(=O)(=O)N3CCOCC3)cc2NC(=O)C(C)Oc2cccc(Cl)c2)CC1 (stereo not drawn)	n	n	n	n	x
Cc1ccc(CNC(=O)c2ccccc2SCC(=O)NCC2CCCCC2)cc1	n	n	n	x	54
CO[C@H]1CN(C)C(=O)c2cc(NC(=O)C3CC3)ccc2OC[C@@H](C)N(C(=O)c2ccccc2)C[C@H]1C	n	x	x	n	x
COc1cccc(-c2nc(CS(=O)(=O)CC(=O)NCCCN3C(C)CCCC3C)c(C)o2)c1 (stereo not drawn)	x	n	n	n	57
CC(C)c1cn(CC[C@@H]2CC[C@@H](NC(=O)C3CC3)[C@@H](CO)O2)nn1	n	x	x	n	x
